About 8,800 targets were measured; listed, in parts, are those with a hit and a random draw of the rest. About 0.5% of all pairs of compound and target were hits. A number with no mark means an inactive call.
What was measured:
Experiment in all cases: log2 fold change, soluble protein after heating vs DMSO (PISA); higher = thermal stabilisation; K562 lysate, 10 uM; active = over 0.2 and 3.5 SD of the protein, either way, in both replicates (recomputed)
[1] = compound: CCCS(=O)(=O)Nc1ccc(F)c(C(=O)c2c[nH]c3ncc(-c4ccc(Cl)cc4)cc23)c1F [vemurafenib]
Summary of the method: (§1)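 Dounce homogenisation of K562 pellets in PBS pH 7.4 with 1 mM MgCl2 produced a crude extract, used at 1 mg/mL protein. Exposure to 10 μM compound lasted 30 min, and aliquots were then heated for 3 min across 48°C-58°C, pooled and brought to 0.5% NP-40 at 4°C. The supernatant after 21,000xg for 90 min was quantified by TMTpro 16plex LC-MS/MS with channel sums equalised. Duplicate values are given as log-two fold change in thermal stability relative to solvent controls.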

[2] = compound: CCCS(=O)(=O)Nc1ccc(F)c(C(=O)c2c[nH]c3ncc(Cl)cc23)c1F
Summary of the method: as §1

[3] = compound: CCN(CCCOc1ccc2c(Nc3cc(CC(=O)Nc4cccc(F)c4)[nH]n3)ncnc2c1)CCOP(=O)(O)O [barasertib]
Summary of the method: as §1

[4] = compound: CC[C@@H]1C(=O)N(C)c2cnc(Nc3ccc(C(=O)NC4CCN(C)CC4)cc3OC)nc2N1C1CCCC1
Summary of the method: as §1

[5] = compound: CC[C@@H]1C(=O)N(C)c2cnc(Nc3ccc(C(=O)N[C@H]4CC[C@H](N5CCN(CC6CC6)CC5)CC4)cc3OC)nc2N1C(C)C [volasertib]
Summary of the method: as §1

[6] = compound: CCn1c(C(=O)N(C2CC2)C2CC2)cc2c3c(ncn3C)c(Nc3cc(C)n(C)n3)nc21
Summary of the method: as §1

[7] = compound: CCn1cc(-c2ccnc3[nH]c(-c4cccc(CN(C)C)c4)cc23)c(-c2ccc(NC(=O)N(C)C)cc2)n1
Summary of the method: as §1

[8] = compound: CN1CCC(CNc2ccc3ncc(-c4cccc(OC(F)(F)F)c4)n3n2)CC1
Summary of the method: as §1

[9] = compound: CN1CCN(CCOc2cc(OC3CCOCC3)c3c(Nc4c(Cl)ccc5c4OCO5)ncnc3c2)CC1 [saracatinib]
Summary of the method: as §1

[10] = compound: CN1CCN(c2nc(C3=C(c4c[nH]c5ccccc45)C(=O)NC3=O)c3ccccc3n2)CC1 [sotrastaurin]
Summary of the method: as §1

Sequence of UniProt P49356 (P49356 whole entry, looked up): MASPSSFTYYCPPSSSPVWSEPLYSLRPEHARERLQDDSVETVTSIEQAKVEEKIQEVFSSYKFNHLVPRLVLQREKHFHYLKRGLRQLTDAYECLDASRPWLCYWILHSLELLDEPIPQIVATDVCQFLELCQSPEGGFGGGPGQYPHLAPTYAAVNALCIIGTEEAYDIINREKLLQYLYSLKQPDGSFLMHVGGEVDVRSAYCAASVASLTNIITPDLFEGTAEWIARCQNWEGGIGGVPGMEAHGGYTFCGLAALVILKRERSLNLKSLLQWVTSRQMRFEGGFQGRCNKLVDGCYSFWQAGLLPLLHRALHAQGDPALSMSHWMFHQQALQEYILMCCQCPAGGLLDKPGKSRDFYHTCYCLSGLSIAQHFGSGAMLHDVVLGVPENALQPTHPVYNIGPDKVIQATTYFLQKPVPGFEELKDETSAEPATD
Sequence of UniProt O43427 (O43427 whole entry, looked up): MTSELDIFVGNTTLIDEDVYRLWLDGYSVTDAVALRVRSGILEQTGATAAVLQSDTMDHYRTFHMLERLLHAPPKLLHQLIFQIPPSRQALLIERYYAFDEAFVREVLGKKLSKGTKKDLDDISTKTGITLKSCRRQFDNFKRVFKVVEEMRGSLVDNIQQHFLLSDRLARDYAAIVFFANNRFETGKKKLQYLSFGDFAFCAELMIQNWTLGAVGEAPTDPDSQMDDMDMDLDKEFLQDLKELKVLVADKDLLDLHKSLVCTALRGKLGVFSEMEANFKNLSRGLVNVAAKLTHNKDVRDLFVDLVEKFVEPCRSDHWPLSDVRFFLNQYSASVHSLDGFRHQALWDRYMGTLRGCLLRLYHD
Sequence of UniProt P23919 (P23919 whole entry, looked up): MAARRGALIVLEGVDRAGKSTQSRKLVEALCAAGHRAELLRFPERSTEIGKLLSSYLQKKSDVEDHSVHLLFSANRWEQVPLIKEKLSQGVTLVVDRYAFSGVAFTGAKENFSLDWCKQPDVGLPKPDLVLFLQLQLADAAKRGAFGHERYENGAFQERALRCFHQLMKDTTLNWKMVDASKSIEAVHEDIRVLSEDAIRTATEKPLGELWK
Sequence of UniProt Q9NR50 (Q9NR50 whole entry, looked up): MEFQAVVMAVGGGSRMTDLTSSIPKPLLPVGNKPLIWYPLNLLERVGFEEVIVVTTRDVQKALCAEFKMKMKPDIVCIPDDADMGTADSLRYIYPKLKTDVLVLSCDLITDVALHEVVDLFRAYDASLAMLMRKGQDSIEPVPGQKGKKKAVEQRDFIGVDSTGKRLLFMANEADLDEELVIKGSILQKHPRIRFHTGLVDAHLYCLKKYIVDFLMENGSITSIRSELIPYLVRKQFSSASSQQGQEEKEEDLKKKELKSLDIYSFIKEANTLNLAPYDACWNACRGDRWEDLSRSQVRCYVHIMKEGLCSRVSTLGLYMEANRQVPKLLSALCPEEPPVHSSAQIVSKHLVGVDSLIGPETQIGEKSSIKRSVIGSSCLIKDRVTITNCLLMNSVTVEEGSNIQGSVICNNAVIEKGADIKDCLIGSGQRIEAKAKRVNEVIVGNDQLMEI
Sequence of UniProt Q13347 (Q13347 whole entry, looked up): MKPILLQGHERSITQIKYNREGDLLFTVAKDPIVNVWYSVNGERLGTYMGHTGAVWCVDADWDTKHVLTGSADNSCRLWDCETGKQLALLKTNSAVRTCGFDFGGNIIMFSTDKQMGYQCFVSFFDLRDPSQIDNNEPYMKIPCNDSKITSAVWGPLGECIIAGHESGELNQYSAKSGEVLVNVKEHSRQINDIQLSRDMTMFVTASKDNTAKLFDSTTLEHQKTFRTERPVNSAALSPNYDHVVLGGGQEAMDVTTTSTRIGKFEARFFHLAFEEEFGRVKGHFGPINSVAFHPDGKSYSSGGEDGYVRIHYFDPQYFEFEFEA
Sequence of UniProt Q9BXW9 (Q9BXW9 whole entry, looked up): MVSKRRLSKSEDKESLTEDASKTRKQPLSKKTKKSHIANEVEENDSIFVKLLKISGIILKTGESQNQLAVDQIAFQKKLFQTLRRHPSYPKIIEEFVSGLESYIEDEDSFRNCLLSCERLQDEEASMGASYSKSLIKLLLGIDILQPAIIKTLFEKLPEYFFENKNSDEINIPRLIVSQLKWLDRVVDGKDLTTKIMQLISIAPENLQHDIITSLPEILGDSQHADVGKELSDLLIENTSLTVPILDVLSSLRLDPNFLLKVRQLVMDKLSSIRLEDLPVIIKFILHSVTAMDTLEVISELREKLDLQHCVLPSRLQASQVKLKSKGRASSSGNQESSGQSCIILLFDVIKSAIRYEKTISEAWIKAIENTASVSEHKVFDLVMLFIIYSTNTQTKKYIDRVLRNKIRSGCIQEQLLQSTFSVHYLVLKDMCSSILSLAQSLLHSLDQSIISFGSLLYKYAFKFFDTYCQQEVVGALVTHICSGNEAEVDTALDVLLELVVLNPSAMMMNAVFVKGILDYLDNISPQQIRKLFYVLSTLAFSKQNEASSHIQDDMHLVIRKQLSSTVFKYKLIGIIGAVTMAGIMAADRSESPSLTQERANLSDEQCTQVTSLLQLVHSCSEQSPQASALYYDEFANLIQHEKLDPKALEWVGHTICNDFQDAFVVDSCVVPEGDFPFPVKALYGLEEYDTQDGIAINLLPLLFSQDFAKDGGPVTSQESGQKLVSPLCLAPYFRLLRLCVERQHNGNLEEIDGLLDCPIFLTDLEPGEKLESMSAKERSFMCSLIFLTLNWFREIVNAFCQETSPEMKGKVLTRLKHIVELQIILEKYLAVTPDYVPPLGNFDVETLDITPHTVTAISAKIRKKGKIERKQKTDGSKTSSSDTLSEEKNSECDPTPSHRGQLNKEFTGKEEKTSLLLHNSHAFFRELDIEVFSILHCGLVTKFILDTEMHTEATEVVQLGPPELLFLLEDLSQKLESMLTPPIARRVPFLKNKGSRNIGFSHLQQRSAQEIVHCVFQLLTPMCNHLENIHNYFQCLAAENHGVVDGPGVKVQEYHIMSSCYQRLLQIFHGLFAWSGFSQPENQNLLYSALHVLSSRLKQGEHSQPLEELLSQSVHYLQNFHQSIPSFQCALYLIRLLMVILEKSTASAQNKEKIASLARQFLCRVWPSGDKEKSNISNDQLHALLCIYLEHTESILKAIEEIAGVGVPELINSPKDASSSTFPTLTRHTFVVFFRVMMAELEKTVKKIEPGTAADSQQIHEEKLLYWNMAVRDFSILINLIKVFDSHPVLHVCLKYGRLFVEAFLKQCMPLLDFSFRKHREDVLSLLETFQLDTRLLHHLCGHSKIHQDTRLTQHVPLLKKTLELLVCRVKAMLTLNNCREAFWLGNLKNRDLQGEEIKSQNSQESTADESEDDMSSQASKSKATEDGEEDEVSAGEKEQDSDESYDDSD
Sequence of UniProt Q5VTE0 (Q5VTE0 whole entry, looked up): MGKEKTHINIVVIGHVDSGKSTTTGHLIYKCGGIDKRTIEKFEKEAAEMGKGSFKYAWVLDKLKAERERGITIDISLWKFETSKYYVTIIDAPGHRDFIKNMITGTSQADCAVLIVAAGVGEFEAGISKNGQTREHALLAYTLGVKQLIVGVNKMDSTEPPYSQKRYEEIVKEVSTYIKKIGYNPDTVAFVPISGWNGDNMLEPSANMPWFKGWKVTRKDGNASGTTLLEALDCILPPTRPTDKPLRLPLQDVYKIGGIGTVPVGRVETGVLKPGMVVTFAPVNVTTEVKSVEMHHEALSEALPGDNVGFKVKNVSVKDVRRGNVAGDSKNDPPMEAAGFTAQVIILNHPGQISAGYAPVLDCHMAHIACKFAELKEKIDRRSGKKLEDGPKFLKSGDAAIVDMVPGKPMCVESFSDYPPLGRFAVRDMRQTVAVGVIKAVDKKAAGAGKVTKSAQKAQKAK
Sequence of UniProt Q92947 (Q92947 whole entry, looked up): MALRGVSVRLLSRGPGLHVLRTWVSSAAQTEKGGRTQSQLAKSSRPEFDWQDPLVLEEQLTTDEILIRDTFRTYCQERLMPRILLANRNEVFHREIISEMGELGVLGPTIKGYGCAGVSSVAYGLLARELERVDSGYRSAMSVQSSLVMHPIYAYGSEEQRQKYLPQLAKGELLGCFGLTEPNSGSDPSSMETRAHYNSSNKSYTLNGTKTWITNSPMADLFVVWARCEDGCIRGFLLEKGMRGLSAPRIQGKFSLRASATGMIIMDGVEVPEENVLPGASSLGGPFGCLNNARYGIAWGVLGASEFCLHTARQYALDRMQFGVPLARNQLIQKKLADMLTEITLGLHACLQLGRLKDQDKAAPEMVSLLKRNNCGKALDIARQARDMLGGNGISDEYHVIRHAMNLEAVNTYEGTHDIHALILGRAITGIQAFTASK
Sequence of UniProt Q13011 (Q13011 whole entry, looked up): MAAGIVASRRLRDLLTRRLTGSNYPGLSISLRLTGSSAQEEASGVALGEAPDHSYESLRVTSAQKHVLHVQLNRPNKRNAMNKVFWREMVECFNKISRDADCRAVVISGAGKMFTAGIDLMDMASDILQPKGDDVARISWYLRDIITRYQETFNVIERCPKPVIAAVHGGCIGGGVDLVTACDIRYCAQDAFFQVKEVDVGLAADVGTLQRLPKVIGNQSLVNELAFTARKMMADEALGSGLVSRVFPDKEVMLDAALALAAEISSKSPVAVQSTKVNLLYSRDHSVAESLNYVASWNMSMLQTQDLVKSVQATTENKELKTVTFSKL
Sequence of UniProt O75616 (O75616 whole entry, looked up): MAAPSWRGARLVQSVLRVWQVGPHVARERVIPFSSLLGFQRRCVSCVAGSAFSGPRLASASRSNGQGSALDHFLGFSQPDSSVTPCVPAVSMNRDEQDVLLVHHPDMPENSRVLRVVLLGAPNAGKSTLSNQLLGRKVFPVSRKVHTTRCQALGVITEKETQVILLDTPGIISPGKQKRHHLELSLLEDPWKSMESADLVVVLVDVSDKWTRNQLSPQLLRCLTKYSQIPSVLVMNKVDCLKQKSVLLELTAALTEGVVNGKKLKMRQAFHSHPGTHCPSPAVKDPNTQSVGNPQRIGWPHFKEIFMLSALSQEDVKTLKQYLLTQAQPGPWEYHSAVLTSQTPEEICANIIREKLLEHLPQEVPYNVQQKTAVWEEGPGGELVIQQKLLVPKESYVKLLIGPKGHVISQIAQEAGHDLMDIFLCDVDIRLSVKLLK

Target	log2 fold change [1]	log2 fold change [2]	log2 fold change [3]	log2 fold change [4]	log2 fold change [5]	log2 fold change [6]	log2 fold change [7]	log2 fold change [8]	log2 fold change [9]	log2 fold change [10]
FIG4 (UniProt Q92562)	0.107	0.071	-0.085	-0.201	-0.012	-0.045	0.104	-0.012	0.032	0.092
EIF2B3 (UniProt Q9NR50)	0.013	0.021	-0.008	-0.028	-0.02	0.044	0.287 (active)	-0.111	0.005	-0.003
EPB41 (UniProt P11171)	-0.051	0.005	-0.009	-0.033	-0.02	0.022	0.026	-0.135	0.014	0.026
EIF3I (UniProt Q13347)	0.017	0.025	0.017	-0.113	-0.078	0.011	-0.034	-0.03	-0.008	0.027
ENY2 (UniProt Q9NPA8)	-0.057	0.016	0.072	-0.036	0.033	0.048	0.886 (active)	-0.406 (active)	-0.003	-0.003
ECH1 (UniProt Q13011)	-0.003	-0.025	-0.008	-0.019	0.041	-0.007	-0.07	0.348 (active)	-0.047	0.608 (active)
FANCD2 isoform 1 (UniProt Q9BXW9)	0.067	0.053	0.04	0.14	-0.045	0.017	-0.135	0.02	0.016	-0.029
ERLIN2 (UniProt O94905)	-0.003	0.012	0.021	0.05	-0.029	0.012	0.384 (active)	-0.135	0.008	-0.008
DVL2 (UniProt O14641)	0.067	-0.172	0.119	-0.033	0	0.007	0.011	-0.003	0.018	-0.055
FANCI (UniProt Q9NVI1)	0.018	0.021	0.045	-0.028	-0.053	0.031	0.021	-0.119	0.017	0.02
EPRS (UniProt P07814)	0.01	-0.001	0.001	-0.077	-0.068	0.024	-0.025	-0.035	0.014	0.02
ERAL1 (UniProt O75616)	-0.058	-0.016	-0.032	0.065	-0.046	0.059	-0.065	-0.359 (active)	-0.035	0.02
FNTB (UniProt P49356)	0.055	-0.009	-0.036	0.285 (active)	0.005	0.037	-0.036	0.016	0.016	0.042
GCDH (UniProt Q92947)	0.031	0.025	-0.054	0.002	0.022	-0.003	-0.07	-0.077	-0.041	-0.041
FIBP (UniProt O43427)	-0.011	0.041	0.105	-0.236 (active)	-0.013	-0.001	-0.028	-0.021	0.039	0.008
EIF2AK2 (UniProt P19525)	0.025	0.012	-0.038	-0.09	-0.03	-0.008	-0.081	0.067	-0.011	0.007
FAU (UniProt E9PR30)	-0.009	-0.015	-0.17	0.005	-0.002	0.036	0.33 (active)	-0.076	-0.042	-0.012
EPHX2 (UniProt P34913)	-0.026	-0.01	-0.026	0.016	0.041	-0.004	-0.044	0.119	-0.018	0.06
EEF1A1P5 (UniProt Q5VTE0)	0.022	0.002	-0.017	0.004	-0.022	-0.031	-0.105	0.073	-0.021	0.025
GABPB1 isoform 3 (UniProt Q06547)	0.057	0.074	0.141	-0.048	-0.11	-0.016	-0.042	-0.028	-0.006	-0.022
GCLM (UniProt P48507)	0.014	0.025	-0.007	0	-0.015	-0.013	-0.011	-0.012	0.011	-0.022
GFPT1 (UniProt Q06210)	0.014	0.02	0.009	-0.026	-0.036	0.007	0.009	-0.042	0.009	-0.014
EIF1 (UniProt P41567)	0.013	-0.014	-0.053	0.053	0.023	-0.05	0.009	0.084	-0.02	-0.042
EEF1AKNMT (UniProt Q8N6R0)	-0.007	0.041	0.008	-0.08	-0.026	0.053	-0.026	-0.031	-0.017	0.008
GGT7 (UniProt Q9UJ14)	0.003	0.029	0.007	0.037	-0.014	-0.014	-0.003	0.027	0.097	0.032
DTYMK (UniProt P23919)	-0.008	0.042	0.022	-0.062	0.006	0.059	0.011	-0.032	0.011	-0.033
EXTL2 (UniProt Q9UBQ6)	-0.052	0.066	0.057	-0.13	0.019	0.03	-0.198	0.078	-0.017	-0.026
EXOC6 (UniProt Q8TAG9)	-0.041	0.033	0.032	-0.033	-0.047	0.032	-0.05	-0.075	0.018	0.06

From the supplement of paper PMC10849652
